Inconclusive results are not listed. Calls of active or inactive are those of the source. The call rests on the fitted dose curve; in most records, active means well fitted inhibition curve with a large enough effect; inconclusive means small, poorly fitted or top-dose-only effect; inactive means no such curve, though single readings can be large or run the other way.
Test: Acumen qHTS Assay for Inhibitors of the mTORC1 Signaling Pathway in WT MEF Cells: Hit Validation; further: nearly all actives have a fitted effect of over 60% in size
Settings: Acumen imaging; series mostly up to 37.3 µM
Method in brief: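 Read-out is immunofluorescent phospho-rpS6 (Ser235/236) normalised to PI-stained cell number, reported as % active cells using a 7.5 nM rapamycin threshold. Cells: WT or Tsc2-/-, p53-/- MEFs, compound-exposed 24 h at 37C; PI count also tracks viability.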
Potency means the concentration at half of the fitted maximal effect.

Potency, inactive:
Cn1nnnc1SCCCNCc1ccccc1OCc1ccc(Cl)cc1, CC1=C(C(=O)OC2CCCC2)C(c2ccccc2Cl)CC(=O)N1 (stereo not given), CN(C)CCN(Cc1ccco1)C(=O)c1cc2c(s1)-c1ccccc1OC2, COc1ccc(OC)c(NC(=O)c2nnn(CC(=O)Nc3ccc(C(C)C)cc3)c2N)c1, C=C(C)CSc1nc(-c2ccccc2)cc(-c2ccc(OC)cc2)c1C#N, O=C(C1CCN(c2nc3ccccc3[nH]2)CC1)N1CCN(c2cccc(Cl)c2)CC1, Cc1cn([C@H]2C[C@H](N=[N+]=[N-])[C@@H](CO)O2)c(=O)[nH]c1=O, COc1ccc(OCc2nc3c4c(-c5ccccc5)c(-c5ccccc5)oc4ncn3n2)cc1, CCc1ccc(OCC(=O)N(Cc2ccc(C)cc2)Cc2ccco2)cc1, CCN1CCC(N(Cc2ccc(F)cc2)C(=O)Nc2ccc(C)c(F)c2)CC1, Cc1ccc(NC(=O)CSc2ccc(-c3ccccn3)nn2)cc1F, CCOc1ccc(-n2c(C)nc3c(cnn3-c3ccc(C)cc3)c2=O)cc1, CC(C)CCNC(=O)Nc1ccc2c(c1)N(C)C(=O)c1ccccc1S2, Cc1cccc(OCc2ccc(-c3nc(C#N)c(NCCN(C)C)o3)o2)c1, Cc1ccc(Nc2nnc(-c3ccc(C)c(S(=O)(=O)N4CCOCC4)c3)c3ccccc23)c(C)c1, Cc1cccc(-c2nc3c(cnn3-c3ccccc3)c(=O)n2-c2ccc(Br)cc2)c1, CCc1ccccc1NC(=O)CSCc1cnn(-c2ccccc2)c1-n1cccc1, Cc1ccc(-c2cc(C(=O)N3CCN(c4ccccc4)CC3)c3ccccc3n2)cc1C, COc1ccc(NC(=O)CSc2nc3ccccc3nc2N2CCC(C)CC2)cc1, COc1ccc(-n2ncc3c(NCCCOC(C)C)ncnc32)cc1, COc1cccc(C2CC(=O)Nc3cc4c(cc32)OCCO4)c1OC (stereo not given), Cn1nnnc1SCCCNCc1cccc(OCc2ccc(Cl)cc2)c1, CCCCOC(=O)c1ccc(NC(=O)c2ccc3c(c2)CCN3S(=O)(=O)c2ccccc2)cc1, CCOC(=O)C(Cc1c[nH]c2ccccc12)NC(=O)COc1ccc(Cl)cc1 (stereo not given), CCCCN(C)C(=O)CSc1c2c(nc3ccc(Cl)cc13)CCCC2, Cc1ccc(-c2nnn(CC(=O)N(CC(=O)NCCC(C)C)c3ccc(F)cc3)n2)cc1, O=C(NCc1ccccc1)c1ccc2c(c1)N(Cc1ccccc1F)C(=O)c1ccccc1S2=O (stereo not given), Cn1nc(-c2ccc(OCC(=O)Nc3ccccc3)cc2)c2ccccc2c1=O, CCC(=O)C1=C(c2ccc(F)cc2)N(C(=O)CC)n2cnnc2S1, COc1ccc(C)cc1NC(=O)CSc1ccc(-c2ccccn2)nn1, O=C(NCCc1nc2ccccc2n1Cc1ccc(Cl)cc1Cl)c1ccco1, CCCOc1cccc(C2c3c(-c4ccccc4O)n[nH]c3C(=O)N2Cc2ccco2)c1 (stereo not given)

Potency, active:
Cc1ccc(C)c(Cn2c3ccccc3c3cnn(CC(=O)NC(C)CCc4ccccc4)c(=O)c32)c1 (stereo not given) 18.5 µM, COc1ccc(CC(=O)Nc2sc3c(c2C(=O)Nc2ccccc2)CCCCC3)cc1 13.1 µM, O=C(Cn1c(=O)c2ccccc2n(CC(=O)Nc2ccc(Cl)cc2)c1=O)NCCc1ccccc1 14.7 µM, COc1ccc2nc(NC(=O)c3nc(S(=O)(=O)Cc4ccccc4F)ncc3Cl)sc2c1 13.1 µM, Fc1ccc(Nc2nc3nonc3nc2Nc2cccc(C(F)(F)F)c2)cc1 5.21 µM, Nc1c(C(=O)NCc2ccccc2)nnn1Cc1cccc(Br)c1 13.1 µM, CCOc1ccc(NC(=O)CSc2oc(-c3ccc(F)cc3)nc2S(=O)(=O)c2ccc(C)cc2)cc1 2.33 µM, CCS(=O)(=O)c1oc(-c2ccc(F)cc2)nc1S(=O)(=O)c1ccc(Br)cc1 4.65 µM

Reference: PubChem BioAssay AID651789 (National Center for Advancing Translational Sciences (NCATS), 2012)
